The source made the active and inactive calls.

Experiment [1] in a line: A549 cell viability effects, profiling panel, calcein-AM fluorescence, 48 h, basal (AID 1162). The conditions noted are these: higher = more signal.
A short description of experiment [2]: adipocyte viability effects, profiling panel, cell-based, 3T3-L1 adipocytes, calcein-AM fluorescence, 48 h, basal (AID 1163). The settings on record: 3T3-L1 adipocytes viability, higher = more signal.
Experiment [3] is described as follows: HepG2 cell viability effects, profiling panel, calcein-AM fluorescence, 48 h, basal (AID 1164). The conditions noted are these: higher = more signal.
Experiment [4] can be described thus: MM1S cell viability effects, profiling panel, calcein-AM fluorescence, 48 h, basal (AID 1165).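 Further: viability of MM1S multiple myeloma cells under basal unstimulated conditions.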 The conditions noted are these: higher = more signal.
Experiment [5] in a line: basal RPMI8226 viability, no added stimulus, profiling panel, cell-based, calcein-AM fluorescence, 48 h, PK04 Diversity Set (AID 1166).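 Further: cells grown under basal conditions without added stimulus.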 The settings on record: RPMI8226 myeloma viability, higher = more signal.
Experiment [6] in a line: basal HepG2 mitochondrial membrane potential changes, profiling panel, cell-based, JC-1 fluorescence, 24 h, 100 nL compound (AID 1167). The settings on record: higher = more signal.
Experiment [7] can be described thus: basal 3T3-L1 adipocyte mitochondrial potential changes, profiling panel, cell-based, JC-1 fluorescence, 3T3-L1 adipocytes, 24 h, 100 nL compound (AID 1168). The settings on record: JC-1 mitochondrial fluorescence, higher = more signal, called active from +8 up or from −8 down.
Experiment [8] is described as follows: basal RPMI8226 mitochondrial membrane potential changes, profiling panel, cell-based, JC-1 fluorescence, 24 h, 100 nL compound (AID 1169). The settings on record: RPMI8226 myeloma, JC-1 mitochondrial potential fluorescence, higher = more signal.
A short description of experiment [9]: basal MM1S mitochondrial membrane potential changes, profiling panel, cell-based, JC-1 fluorescence, 24 h, 100 nL compound (AID 1170). The settings on record: higher = more signal.
A short description of experiment [10]: A549 lung cancer cell viability effects, profiling panel, resazurin fluorescence, 24 h, PK04 Diversity Set (AID 1171). The settings on record: higher = more signal, called active from +8 up or from −8 down. (In general: The colour change of resazurin is a common sign of viable cells or microbes.)
Further: test concentration not given here.

Regarding `COC(=O)[C@@]1(Cc2ccccc2)[C@H]2c3cc(C(=O)N4CCCC4)n(Cc4ccc(OC)c(OC)c4)c3C[C@H]2CN1C(=O)c1ccccc1`, the z-score in experiment [1] is 0.126; in experiment [2] it was 0.106; in [3], -0.257; in [4], -0.571; in experiment [5], -1.05; in experiment [6], 3.84. Also, the z-score in [7] was 1.09 (inactive); in experiment [8], -0.73; in [9] it was -0.52; in experiment [10] it was 0.613 (inactive).

`C=CCC(OC(C)=O)[C@@H]1[C@@H](N(Cc2ccc(-c3cccc(C(F)(F)F)c3)o2)C(=O)c2ccc(-c3ccccc3)cc2)c2cc(OCCCO)ccc2N1C(=O)c1ccc2ccccc2c1` (stereo not given in full): the z-score in experiment [1] was 0.965; in experiment [2], 1.28; in experiment [3], 0.612; in experiment [4], 0.0723; in [5], -0.164; in experiment [6] it was 2.76. In addition, the z-score was -0.081 (inactive) in experiment [7], 0.677 in experiment [8], 0.681 in experiment [9] and 0.919 (inactive) in experiment [10].

For the compound `O=C1O[C@H](Cc2ccccc2)[C@@H]2[C@H]3C=CCCC=C3CN2[C@H]1Cc1ccc(O)cc1`, the z-score was 0.405 in experiment [1]; -0.276 in [2]; 0.146 in experiment [3]; -3.14 in [4]; -0.148 in experiment [5]; -2.65 in experiment [6]. The z-score in experiment [7] is -0.639 (inactive); in [8] it was -1.05; in experiment [9] it was -1.69; in experiment [10], 0.745 (inactive).

Take `COc1ccc([Si](C)(C)[C@@H]2[C@@H](CC(=O)N(CCO)Cc3ccccc3)O[C@]3(C(=O)N(Cc4ccc(N5C(=O)c6cccc7cccc5c67)cc4)c4ccccc43)[C@H]2C)cc1`: the z-score in [1] was -0.538; in [2] it was 0.427; in [3] it was -1.43; in [4], -1.82; in experiment [5], -3.52; in experiment [6], -0.038. In addition, the z-score was 0.161 (inactive) in [7], -1.02 in experiment [8], -1.18 in [9] and -1.51 (inactive) in [10].

For `O=C(NCCN1CCOCC1)[C@@H]1c2ccccc2C(=O)N(Cc2ccc(OC(F)(F)F)cc2)[C@H]1c1ccc(CO)cc1`, the z-score in experiment [1] was 3.01; in [2] it was 1.04; in [3], 0.113; in experiment [4] it was 0.0559; in [5], -0.231; in experiment [6] it was 2.31. For the same compound, the z-score was 0.229 (inactive) in experiment [7], 1.04 in experiment [8], 0.745 in experiment [9] and 0.614 (inactive) in experiment [10].

Regarding `O=C1C2C=CC(C(O)C3CCCCC3)N(n3cnnc3)C2C(=O)N1Cc1ccccc1` (stereo not given), the z-score in experiment [1] was -0.916; in experiment [2], 0.379; in experiment [3], -0.611; in experiment [4] it was -0.453; in experiment [5], -0.441; in [6], -0.37. The z-score in experiment [7] is -2.27 (inactive); in experiment [8] it was -0.0098; in experiment [9] it was -1.04; in [10], 0.714 (inactive).

With `O=C1c2ccccc2[C@@]2(Cc3ccccc3N(Cc3ccccc3)C2=O)[C@H](c2ccc(CO)cc2)N1Cc1ccccc1Cl`, the z-score in experiment [1] was -0.334; in experiment [2] it was 0.331; in [3], -0.826; in [4], -0.411; in experiment [5], 0.139; in experiment [6], 1.1. Further, the z-score in experiment [7] is -0.407 (inactive); in experiment [8], -0.972; in experiment [9], -0.316; in experiment [10], -0.166 (inactive).

On to `CN(C)c1ccc(C(O)C2C=CC3C(=O)N(Cc4ccccc4)C(=O)C3N2n2cnnc2)cc1` (stereo not given), for which the z-score is 0.566 in [1]; -0.179 in experiment [2]; 2.13 in experiment [3]; 0.0017 in experiment [4]; 1.4 in experiment [5]; 0.0219 in experiment [6]. Also, the z-score in experiment [7] was 0.522 (inactive); in experiment [8], -0.203; in experiment [9], 1.23; in experiment [10], -1.04 (inactive).

On to `C=C(C)[C@@H]1CC=C(C(O)C2C=CC3C(=O)N(C)C(=O)C3N2Nc2ccc([N+](=O)[O-])cc2[N+](=O)[O-])CC1` (stereo not given in full), for which the z-score in [1] is -0.34; in experiment [2], -0.924; in experiment [3], -0.303; in [4], -0.731; in [5], -2.48; in [6], -0.286. For the same compound, the z-score was -1.71 (inactive) in experiment [7], 0.553 in [8], -0.755 in experiment [9] and -0.375 (inactive) in [10].

As for `COc1cc(C(O)C2C=CC3C(=O)N(c4ccccc4)C(=O)C3N2Nc2ccccc2F)cc(OC)c1OC` (stereo not given), the z-score in experiment [1] was 0.0221; in experiment [2], -0.603; in experiment [3], -0.162; in [4], -1.76; in experiment [5] it was -1.63; in experiment [6], -1.15. The z-score in experiment [7] was -1.01 (inactive); in [8], 0.446; in [9], 0.142; in experiment [10], -0.28 (inactive).

Regarding `CC(C)N1C(=O)c2ccccc2[C@@H](C(=O)NCC(F)(F)F)[C@@H]1c1ccc(CO)cc1`, the z-score in [1] is 0.346; in experiment [2] it was -1.81; in experiment [3], 0.569; in experiment [4], 0.238; in [5], 0.371; in experiment [6] it was -0.0214. For the same compound, the z-score in experiment [7] was -0.516 (inactive); in [8] it was -0.00189; in experiment [9], 0.0428; in experiment [10], -0.0442 (inactive).

On to `Cc1ccc(F)cc1S(=O)(=O)N[C@H]1CCN(Cc2ccc(OC(C)C)cc2)C1`, for which the z-score is 0.376 in experiment [1]; -0.535 in experiment [2]; -0.7 in experiment [3]; -1.4 in [4]; -1.93 in [5]; -0.809 in [6]. In addition, the z-score in [7] is 0.416 (inactive); in experiment [8] it was 0.0436; in experiment [9], -1.41; in experiment [10], -0.477 (inactive).

Consider `O=C1O[C@@H](c2ccccc2)[C@@H](c2ccccc2)N2[C@@H](c3ccc(OCCO)cc3)[C@]3(C(=O)Nc4ccc(C#CCCO)cc43)[C@@H](C(=O)O)[C@H]12`, for which the z-score in [1] is 1.35; in experiment [2] it was -0.997; in experiment [3] it was 0.831; in experiment [4] it was 0.942; in experiment [5], 0.926; in [6], -0.498. For the same compound, the z-score in [7] is -0.382 (inactive); in experiment [8], 0.284; in experiment [9], -0.811; in experiment [10], -0.384 (inactive).

For the compound `C=CC[C@]1(C(=O)NCC(O)CO)COC(c2ccc(OCCCO)cc2)=N1` (stereo not given in full), the z-score in experiment [1] is -0.188; in experiment [2], -0.191; in experiment [3] it was -0.323; in experiment [4], -0.244; in [5], 0.146; in [6], -0.512. Moreover, the z-score is -0.604 (inactive) in [7], 0.00774 in experiment [8], -0.307 in experiment [9] and -0.106 (inactive) in experiment [10].

Turning to `COC(=O)C(CC#Cc1ccc2c(c1)[C@]1(C(=O)N2)[C@H](C(=O)N2CCc3cc(OC)c(OC)cc3C2)[C@H]2C(=O)O[C@H](c3ccccc3)[C@H](c3ccccc3)N2[C@@H]1c1ccccc1OCCO)C(=O)OC`, the z-score in [1] is -0.179; in experiment [2], -0.665; in experiment [3] it was 0.43; in experiment [4] it was -0.151; in experiment [5], 0.546; in experiment [6], -0.0236. Moreover, the z-score is 0.968 (inactive) in experiment [7], -0.839 in experiment [8], -1.42 in experiment [9] and -0.694 (inactive) in [10].

Regarding `C[N+](C)(C)CCCC[C@@H]1NC(=O)[C@@H]2C[C@H](C(=O)NCc3ccc(F)cc3)[C@H](c3ccc(O)cc3)N2C1=O`, the z-score in experiment [1] was 0.993; in experiment [2], -0.335; in experiment [3], 0.698; in experiment [4], 0.481; in experiment [5], -0.114; in experiment [6], 1.62. Besides, the z-score was -0.41 (inactive) in experiment [7], -0.0248 in experiment [8], -0.524 in experiment [9] and -0.0894 (inactive) in [10].

Source of the values: PubChem BioAssay.
